# Screening results as filed in PubChem.
# Compounds with a hit are over-represented: about 2.1% of the library has one in this group of screens.
# KLF5 inh: suppresses KLF5 promoter-driven expression | DLD-1 KLF5 promoter-luciferase reporter, luminescence | inhibition, % at 5 µM | 290,000 compounds, 0.23% hits | AID 1700;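 active = inhibition above a per-plate limit of that plate's mean compound inhibition plus 3 SD, cut at about 60% in these data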;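 also: 0% = DMSO wells and 100% = LY294002 at 200 µM; higher means less KLF5 promoter-driven luciferase light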
# APP transl inh: APP translation inhibition. SH-SY5Y APP 5'UTR-luciferase reporter, luminescence. inhibition, % at 2 µM. 190,000 compounds, 0.82% hits. AID 1285;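 active = inhibition above a set limit, derived from the sample mean plus 3 SD, cut at about 45% in these data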
# Ba/F3 V617F tox: lowers viability of Ba/F3 cells expressing EpoR and JAK2V617F | ATP luminescence | inhibition, % at 5.6 µM | 220,000 compounds, 1.1% hits | AID 1446;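 active = inhibition above the campaign mean plus 3 SD over all tested compounds, cut at about 24% in these data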;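 also: cytokine-independent growth of Ba/F3 cells driven by EpoR plus mutant JAK2; 0% = DMSO-treated cells and 100% = JAK inhibitor I control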
# aSyn 5UTR inh: 5' untranslated region of α-synuclein, MLPCN primary screen. inhibition, % (tested at 7.5 µM). 300,000 compounds, 0.82% hits. alpha-synuclein 5'UTR reporter, inhibitor activity; in the data active = inhibition above about 60%;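 also: H4 neuroglioblastoma cells stably carrying SNCA 5'UTR luciferase fusion; 0% = DMSO wells and 100% = positive control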
# IEC-6 tox: IEC-6 cytotoxicity, counter-screen for KLF5 inhibitors | 290,000 compounds, 0.78% hits | inhibition, % at 5 µM | AID 1825 | luminescence viability; in the data active = inhibition above about 22%;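 also: 0% = plate median of test compound wells and 100% = cytotoxic reference compound wells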
# BaF3 parental: counter-screen for JAK2V617F inhibitors: parental Ba/F3 viability inhibitors | CellTiter-Glo ATP luminescence | inhibition, % at 5.6 µM | 220,000 compounds, 1.1% hits | AID 1486;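 active = inhibition above a per-campaign cutoff, the mean inhibition of all tested compounds plus 3 SD, cut at about 27% in these data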;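 also: 0% = DMSO wells and 100% = JAK Inhibitor I control wells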
# Active calls of the source: *; · = no result given.
SMILES,KLF5 inh,APP transl inh,Ba/F3 V617F tox,aSyn 5UTR inh,IEC-6 tox,BaF3 parental
N#CCC(=O)NNc1c([N+](=O)[O-])cc(C(F)(F)F)cc1[N+](=O)[O-],-21,·,2,50,-2,4
COCCCNC(=S)NNC(=O)C1CC1c1ccc(C(C)(C)C)cc1 (stereo unspecified),-21,-17,7,-100,-2,38*
O=C(O)c1cccc(NC(=S)NC(=O)c2ccncc2)c1,-11,60*,3,-7,2,2
CCCn1c(Nc2cccc(OC)c2)nc2ccccc21,-26,·,·,-6,-1,·
COC(=O)c1ccc(-c2n[nH]c(=O)c3ccccc23)cc1,-8,24,-1,3,-3,2
CC(C)N(Cc1nccn1C)C(=O)c1cc(COc2ccc3ncccc3c2)on1,-8,-7,-2,13,-2,0
CCCC[n+]1c2ccccc2cc2ccccc21,-26,·,·,-1,-5,·
COC(=O)CCn1nnc(-c2ccc(C(C)C)cc2)n1,45,77*,-3,119*,-4,0
CCOC(=O)c1[nH]c(C)c(C(=O)NCC2CCCO2)c1C (stereo unspecified),11,-12,-2,10,2,5
O=C(CN1CCCCC1)N1N=C(c2cccs2)CC1c1cccs1 (stereo unspecified),-11,-2,3,-13,-1,2
CCN1/C(=C/C=C/c2sc3ccccc3[n+]2CC)Sc2ccccc21,·,·,·,40,·,·
CCCCC(Nc1ncnc2ccccc12)C(=O)O (stereo unspecified),-42,-3,-2,-4,0,4
CSc1nc(N)nc(C2CC2)n1,-2,·,-4,7,-12,-2
CCCN(CCC)C1=CC(=[N+]2CCCC2)CC(C)(C)C1,-9,-2,88*,6,20,72*
Cc1cc(SCC(=O)N/N=C/c2ccccc2C(=O)O)c(C)cc1Br,-19,·,·,5,-8,·
CCCC(=O)NC(c1ccc2c(c1)OCO2)c1cc(Cl)c2cccnc2c1O (stereo unspecified),15,75*,-5,80*,-9,-1
c1ccc(-c2noc(-c3ccc4ccccc4c3)n2)cc1,37,-150,-2,77*,2,0
Cc1ccc(CNC(=O)Cc2ccc(-c3ccccc3)cc2)cc1,-15,-6,-5,73*,8,1
CN(Cc1cn(C)c2ccccc12)C(=S)Nc1cc(F)cc(F)c1,1,6,-1,5,4,9
Cc1ccc(-c2c[n+]3c(n2-c2ccccc2)CCC3)cc1,9,·,82*,-2,22,65*
COc1cccc(NC(=O)CN2C(=O)COc3ccc(S(=O)(=O)N4CCCCCC4)cc32)c1,-16,·,·,-10,-1,·
Cc1ccc2ccc3cccnc3c2n1,-21,·,·,-51,72*,·
Fc1ccc(-c2cn(-c3ccccc3)c3[n+]2CCS3)cc1,-7,·,55*,5,0,60*
Cn1c(CCN2CCN(c3ccccn3)CC2)nc2cc(NS(=O)(=O)c3ccc(Cl)cc3)ccc21,-15,·,·,8,17,·
Oc1c(N=NC(=S)Nc2ccccc2F)c2ccccc2n1Cc1ccccc1F,-6,13,1,87*,0,5
SMILES,KLF5 inh,APP transl inh,Ba/F3 V617F tox,aSyn 5UTR inh,IEC-6 tox,BaF3 parental
O=C(CCCN1C(=O)/C(=C/c2ccc3c(c2)OCO3)SC1=S)Nc1cccc(C(=O)O)c1,-36,·,·,73*,-5,·
CC1CCCC(C)N1CCCNC(=O)c1cc2c(s1)-c1ccccc1OC2 (stereo unspecified),-11,·,·,70*,2,·
O=C(O)c1cccc(COc2ccccc2Cl)c1,·,·,·,103*,·,·
Cn1cc(/C=C/c2cc[n+](C)cc2)c2cc(Cl)ccc21,19,·,·,64*,3,·
C/C(=C1/SC(N2CCCC2)=NC1=O)c1ccc(Br)cc1,0,-25,34*,2,8,28*
COc1ccc(C(NC(C)=O)c2cc(Cl)c3cccnc3c2O)cc1OC (stereo unspecified),-35,50*,4,46,-4,10
O=[N+]([O-])c1nn(-c2ccccc2)n(O)c1=NC1CCN(Cc2ccccc2)CC1,-10,6,1,76*,6,11
Cc1ccc(NC(=S)N=Nc2c(O)n(C)c3ccc(S(=O)(=O)N4CCOCC4)cc23)cc1C,8,70*,-1,77*,-3,2
COc1ccc(N(Cc2cc3cccc(C)c3[nH]c2=O)C(=O)C2CCCO2)cc1 (stereo unspecified),-4,·,4,-4,6,-2
CCCCCN(C(=O)CCC(=O)OCc1ccc(C(C)C)cc1)c1c(N)n(CCCC)c(=O)[nH]c1=O,·,·,·,20,·,·
COc1ccc(C(=O)Nn2c(SCc3cccc([N+](=O)[O-])c3)nc3ccccc3c2=O)cc1,-103,-94,-1,66*,10,3
O=C(NCc1ccccn1)c1ccc(OC2CCN(Cc3cccs3)CC2)cc1,-13,·,·,-47,-7,·
C=CCn1c(O)c(N=NC(=S)Nc2ccccc2F)c2ccccc21,-4,19,4,67*,8,6
CCC(=O)Nc1nc2ccccc2n1Cc1ccccc1Cl,-17,·,-3,72*,20,1
Cc1onc(-c2ccccc2)c1C(=O)NC(=S)NNC(=O)c1ccc(O)cc1O,56,27,98*,64*,-5,72*
COc1ccc(-c2coc3cc4oc(=O)cc(-c5ccccc5)c4cc23)cc1F,-10,90*,1,113*,7,5
COc1ccccc1N=c1oc2cc(O)ccc2cc1C(N)=O,-57,-5,32*,-74,21,34*
Cc1ccccc1CCNC(=O)C1CC(O)CN1C(=O)Nc1ccccc1 (stereo unspecified),-27,·,·,3,-1,·
COc1ccc(/C=C2\SC(=O)N(CCCC(=O)Nc3ccc(C(=O)O)cc3)C2=O)cc1OC,-6,·,·,73*,1,·
Cc1cc(C(=O)Nc2ccc3ccccc3c2)c(C)o1,-119,·,·,-47,2,·
COc1ccc(NC(=O)CCNS(=O)(=O)c2cccc3nsnc23)cc1OC,10,4,-2,3,-3,5
O=C(N/N=C/c1c(O)ccc2ccccc12)c1cccc(C(F)(F)F)c1,18,79*,4,111*,10,6
CCCCNC(=S)N=Nc1c(O)n(Cc2ccccc2)c2ccccc12,-7,-12,4,4,0,7
CC12CC3CC(C)(C1)CC(Nc1nc(N4CCOCC4)nc4ccccc14)(C3)C2,-11,·,2,-1,0,0
CN1/C(=C\C(=O)COC(=O)Cn2nnc(-c3ccccc3)n2)C(C)(C)c2ccccc21,-19,15,63*,31,3,63*
COc1ccc(N2CCN(C(=O)c3ccc(CS(=O)Cc4ccc(C)cc4)o3)CC2)cc1 (stereo unspecified),-4,·,·,-20,4,·
Cc1ccccc1NC(=O)/C=C/c1ccc([N+](=O)[O-])s1,2,90*,80*,-80,14,55*
COc1ccc(S(=O)(=O)Cc2ccc(C(=O)N3CCN(c4cccc(C)c4C)CC3)o2)cc1,-8,-14,1,7,2,5
Cc1cc(S(=O)(=O)N2CCCOC2CNC(=O)C(=O)NCc2ccco2)ccc1F (stereo unspecified),-9,-11,2,9,3,7
